How the values were obtained:
[1] = molecular target: Serine/threonine-protein kinase PAK 4 (Homo sapiens) (UniProt O96013); conditions: at 1 µM
[2] = molecular target: Serine/threonine-protein kinase PAK 4 (Homo sapiens) (UniProt O96013); conditions: at 10 µM
[3] = molecular target: Serine/threonine-protein kinase PAK 5 (Homo sapiens) (UniProt Q9P286); conditions: at 1 µM
[4] = molecular target: Serine/threonine-protein kinase PAK 5 (Homo sapiens) (UniProt Q9P286); conditions: at 10 µM
[5] = molecular target: Serine/threonine-protein kinase PAK 6 (Homo sapiens) (UniProt Q9NQU5); conditions: at 1 µM
[6] = molecular target: Serine/threonine-protein kinase PAK 6 (Homo sapiens) (UniProt Q9NQU5); conditions: at 10 µM
[7] = molecular target: Activated CDC42 kinase 1 (Homo sapiens) (UniProt Q07912); conditions: at 1 µM
Sequence of Activated CDC42 kinase 1 (Homo sapiens) (Q07912 whole entry, looked up): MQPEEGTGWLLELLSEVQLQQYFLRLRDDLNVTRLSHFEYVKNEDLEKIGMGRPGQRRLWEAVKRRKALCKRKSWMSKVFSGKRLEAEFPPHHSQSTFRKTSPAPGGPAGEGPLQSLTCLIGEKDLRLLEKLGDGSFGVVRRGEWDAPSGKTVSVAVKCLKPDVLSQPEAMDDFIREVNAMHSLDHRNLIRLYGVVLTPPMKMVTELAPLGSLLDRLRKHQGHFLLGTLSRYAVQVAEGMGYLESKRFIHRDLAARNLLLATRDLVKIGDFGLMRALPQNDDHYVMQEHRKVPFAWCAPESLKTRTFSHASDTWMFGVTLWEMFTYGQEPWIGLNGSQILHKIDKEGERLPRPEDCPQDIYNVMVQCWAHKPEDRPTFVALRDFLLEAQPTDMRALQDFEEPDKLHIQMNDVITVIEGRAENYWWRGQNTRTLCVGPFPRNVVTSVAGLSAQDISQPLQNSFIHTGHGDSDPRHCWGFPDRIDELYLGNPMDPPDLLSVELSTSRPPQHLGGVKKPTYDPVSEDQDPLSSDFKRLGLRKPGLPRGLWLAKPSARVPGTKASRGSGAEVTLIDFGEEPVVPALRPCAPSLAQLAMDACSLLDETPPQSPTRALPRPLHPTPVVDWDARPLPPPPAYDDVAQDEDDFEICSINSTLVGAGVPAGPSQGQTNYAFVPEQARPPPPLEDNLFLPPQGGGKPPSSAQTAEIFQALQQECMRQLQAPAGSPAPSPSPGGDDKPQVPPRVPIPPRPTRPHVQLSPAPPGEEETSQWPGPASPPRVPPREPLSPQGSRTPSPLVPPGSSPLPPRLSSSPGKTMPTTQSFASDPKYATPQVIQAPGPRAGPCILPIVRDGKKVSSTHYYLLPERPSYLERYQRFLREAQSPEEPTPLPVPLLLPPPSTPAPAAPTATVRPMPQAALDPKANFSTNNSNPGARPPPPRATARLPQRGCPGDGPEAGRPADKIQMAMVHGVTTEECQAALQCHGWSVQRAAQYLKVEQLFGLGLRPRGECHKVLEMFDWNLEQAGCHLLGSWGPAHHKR

[8] = molecular target: Activated CDC42 kinase 1 (Homo sapiens) (UniProt Q07912); conditions: at 10 µM
[9] = molecular target: T1, Activin receptor type-1B (Homo sapiens) (UniProt P36896); conditions: at 1 µM
T1 sequence (whole entry): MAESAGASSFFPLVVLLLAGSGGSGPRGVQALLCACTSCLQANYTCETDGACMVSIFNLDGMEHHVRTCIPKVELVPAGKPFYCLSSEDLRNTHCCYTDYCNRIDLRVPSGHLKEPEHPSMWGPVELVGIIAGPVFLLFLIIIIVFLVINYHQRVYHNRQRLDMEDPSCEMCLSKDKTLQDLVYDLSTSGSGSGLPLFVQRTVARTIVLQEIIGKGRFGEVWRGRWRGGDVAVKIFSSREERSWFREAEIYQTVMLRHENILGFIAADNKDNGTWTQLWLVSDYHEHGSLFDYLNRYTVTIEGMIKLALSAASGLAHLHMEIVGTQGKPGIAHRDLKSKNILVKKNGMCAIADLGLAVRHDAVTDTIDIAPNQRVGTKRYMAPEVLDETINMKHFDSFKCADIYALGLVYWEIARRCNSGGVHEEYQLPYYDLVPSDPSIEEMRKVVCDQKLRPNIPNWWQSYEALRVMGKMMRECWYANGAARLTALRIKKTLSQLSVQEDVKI

[10] = molecular target: T1, Activin receptor type-1B (Homo sapiens); conditions: at 10 µM
[11] = molecular target: T2, NUAK family SNF1-like kinase 1 (Homo sapiens) (UniProt O60285); conditions: at 1 µM
T2 sequence (whole entry): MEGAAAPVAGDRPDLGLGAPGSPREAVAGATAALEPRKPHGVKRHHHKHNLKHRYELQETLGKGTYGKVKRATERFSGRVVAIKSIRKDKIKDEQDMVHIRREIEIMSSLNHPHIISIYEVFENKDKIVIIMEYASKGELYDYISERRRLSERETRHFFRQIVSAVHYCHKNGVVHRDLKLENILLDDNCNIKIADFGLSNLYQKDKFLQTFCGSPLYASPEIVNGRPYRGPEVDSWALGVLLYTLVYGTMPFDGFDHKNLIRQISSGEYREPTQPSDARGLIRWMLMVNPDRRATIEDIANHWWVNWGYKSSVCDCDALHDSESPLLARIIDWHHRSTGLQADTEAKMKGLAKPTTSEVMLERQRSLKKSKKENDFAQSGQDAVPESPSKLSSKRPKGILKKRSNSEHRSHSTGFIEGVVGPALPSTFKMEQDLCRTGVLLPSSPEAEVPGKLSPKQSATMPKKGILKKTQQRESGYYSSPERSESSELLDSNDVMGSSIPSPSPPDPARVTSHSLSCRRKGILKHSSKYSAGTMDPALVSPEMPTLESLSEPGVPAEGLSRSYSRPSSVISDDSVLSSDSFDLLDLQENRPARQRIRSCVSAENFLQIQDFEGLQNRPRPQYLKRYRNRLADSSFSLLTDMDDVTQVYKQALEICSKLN

[12] = molecular target: T2, NUAK family SNF1-like kinase 1 (Homo sapiens); conditions: at 10 µM
[13] = molecular target: PAS domain-containing serine/threonine-protein kinase (Homo sapiens) (UniProt Q96RG2); conditions: at 10 µM
Sequence of PAS domain-containing serine/threonine-protein kinase (Homo sapiens) (Q96RG2 whole entry, the tested form may be a part): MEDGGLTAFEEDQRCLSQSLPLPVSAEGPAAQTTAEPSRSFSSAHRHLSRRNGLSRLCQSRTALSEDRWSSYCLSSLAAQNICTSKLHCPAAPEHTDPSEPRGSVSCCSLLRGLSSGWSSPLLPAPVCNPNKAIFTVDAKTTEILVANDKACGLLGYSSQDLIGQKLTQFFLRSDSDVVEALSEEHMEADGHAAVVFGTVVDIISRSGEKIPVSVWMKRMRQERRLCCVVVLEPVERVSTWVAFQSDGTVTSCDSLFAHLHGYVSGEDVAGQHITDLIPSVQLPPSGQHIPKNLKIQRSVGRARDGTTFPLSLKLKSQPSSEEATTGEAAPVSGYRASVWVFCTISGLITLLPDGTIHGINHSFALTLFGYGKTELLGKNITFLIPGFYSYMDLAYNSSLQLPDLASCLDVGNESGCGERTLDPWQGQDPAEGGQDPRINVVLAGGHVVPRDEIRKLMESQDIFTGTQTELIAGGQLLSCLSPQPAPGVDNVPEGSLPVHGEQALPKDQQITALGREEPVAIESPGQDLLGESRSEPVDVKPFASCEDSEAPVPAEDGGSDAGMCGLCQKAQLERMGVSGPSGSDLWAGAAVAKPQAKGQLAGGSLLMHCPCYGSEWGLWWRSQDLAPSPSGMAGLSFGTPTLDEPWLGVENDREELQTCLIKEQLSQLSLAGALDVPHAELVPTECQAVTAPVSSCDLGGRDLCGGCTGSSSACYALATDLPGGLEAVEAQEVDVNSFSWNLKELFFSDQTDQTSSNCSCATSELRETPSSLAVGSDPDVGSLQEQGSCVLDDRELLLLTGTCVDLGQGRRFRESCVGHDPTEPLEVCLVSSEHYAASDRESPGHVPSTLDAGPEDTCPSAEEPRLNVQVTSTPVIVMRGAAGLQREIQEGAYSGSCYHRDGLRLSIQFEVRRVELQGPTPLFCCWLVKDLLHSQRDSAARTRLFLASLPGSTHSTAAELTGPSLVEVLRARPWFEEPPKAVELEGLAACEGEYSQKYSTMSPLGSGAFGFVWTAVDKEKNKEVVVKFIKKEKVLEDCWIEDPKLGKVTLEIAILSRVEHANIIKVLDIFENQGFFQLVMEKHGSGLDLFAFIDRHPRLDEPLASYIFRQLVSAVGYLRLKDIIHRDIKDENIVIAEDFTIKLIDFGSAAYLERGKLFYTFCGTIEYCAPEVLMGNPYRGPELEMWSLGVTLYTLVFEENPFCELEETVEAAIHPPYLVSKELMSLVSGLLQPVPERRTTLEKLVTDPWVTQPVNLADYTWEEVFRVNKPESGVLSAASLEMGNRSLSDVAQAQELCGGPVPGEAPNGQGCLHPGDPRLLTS

[14] = molecular target: ALK tyrosine kinase receptor (Homo sapiens) (UniProt Q9UM73); conditions: at 1 µM
Sequence of ALK tyrosine kinase receptor (Homo sapiens) (Q9UM73 19-1620 limits assumed): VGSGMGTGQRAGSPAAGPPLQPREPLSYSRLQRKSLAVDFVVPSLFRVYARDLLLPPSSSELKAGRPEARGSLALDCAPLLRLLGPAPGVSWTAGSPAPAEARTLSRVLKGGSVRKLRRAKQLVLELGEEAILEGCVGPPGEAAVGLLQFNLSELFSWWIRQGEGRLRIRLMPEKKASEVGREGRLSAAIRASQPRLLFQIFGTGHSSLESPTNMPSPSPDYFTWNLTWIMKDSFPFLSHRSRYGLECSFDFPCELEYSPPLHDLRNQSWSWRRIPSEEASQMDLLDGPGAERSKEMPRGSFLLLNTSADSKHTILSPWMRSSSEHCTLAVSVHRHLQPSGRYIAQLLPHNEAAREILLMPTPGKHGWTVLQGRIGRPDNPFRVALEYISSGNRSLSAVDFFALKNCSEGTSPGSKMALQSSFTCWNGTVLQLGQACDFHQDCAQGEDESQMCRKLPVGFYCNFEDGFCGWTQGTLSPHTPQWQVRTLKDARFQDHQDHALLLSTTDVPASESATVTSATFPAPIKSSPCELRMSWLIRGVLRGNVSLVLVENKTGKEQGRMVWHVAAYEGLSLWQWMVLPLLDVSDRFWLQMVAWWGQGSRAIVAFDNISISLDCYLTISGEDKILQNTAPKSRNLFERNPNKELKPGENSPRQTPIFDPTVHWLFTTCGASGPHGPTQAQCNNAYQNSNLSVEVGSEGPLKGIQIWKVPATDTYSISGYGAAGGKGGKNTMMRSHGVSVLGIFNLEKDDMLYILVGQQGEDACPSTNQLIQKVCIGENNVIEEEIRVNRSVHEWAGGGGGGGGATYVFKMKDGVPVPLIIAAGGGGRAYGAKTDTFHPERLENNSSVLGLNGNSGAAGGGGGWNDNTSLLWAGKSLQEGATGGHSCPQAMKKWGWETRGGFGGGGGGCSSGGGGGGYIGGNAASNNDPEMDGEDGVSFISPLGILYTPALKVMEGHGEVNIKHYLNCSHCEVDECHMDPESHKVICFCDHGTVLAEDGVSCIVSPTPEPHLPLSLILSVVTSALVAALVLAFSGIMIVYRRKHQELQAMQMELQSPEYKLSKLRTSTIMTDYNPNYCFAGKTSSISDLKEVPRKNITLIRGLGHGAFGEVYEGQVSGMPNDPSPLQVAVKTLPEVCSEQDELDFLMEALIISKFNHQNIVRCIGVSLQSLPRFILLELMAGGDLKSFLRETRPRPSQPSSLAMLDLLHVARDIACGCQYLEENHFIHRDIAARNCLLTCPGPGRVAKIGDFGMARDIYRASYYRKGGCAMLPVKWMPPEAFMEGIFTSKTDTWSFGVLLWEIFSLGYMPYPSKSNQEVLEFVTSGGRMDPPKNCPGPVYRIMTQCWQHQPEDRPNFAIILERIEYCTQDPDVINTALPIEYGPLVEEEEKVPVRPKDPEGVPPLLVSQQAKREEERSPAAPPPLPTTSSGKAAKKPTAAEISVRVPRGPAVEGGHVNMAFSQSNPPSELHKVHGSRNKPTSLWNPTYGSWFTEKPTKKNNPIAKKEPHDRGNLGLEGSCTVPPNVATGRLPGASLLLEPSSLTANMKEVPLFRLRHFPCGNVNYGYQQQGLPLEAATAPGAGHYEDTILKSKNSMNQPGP

[15] = molecular target: ALK tyrosine kinase receptor (Homo sapiens) (UniProt Q9UM73); conditions: at 10 µM
[16] = molecular target: T3, AMP-activated protein kinase (AMPK) alpha-1/beta-1/gamma-1 (Homo sapiens) (UniProt P54619+Q9Y478+Q13131); conditions: at 1 µM
[17] = molecular target: T3, AMP-activated protein kinase (AMPK) alpha-1/beta-1/gamma-1 (Homo sapiens); conditions: at 10 µM
[18] = molecular target: T4, AMP-activated protein kinase, AMPK (Homo sapiens) (UniProt P54646+O43741+P54619+Q9UGJ0+Q9Y478+Q13131+Q9UGI9); conditions: at 1 µM
[19] = molecular target: T4, AMP-activated protein kinase, AMPK (Homo sapiens); conditions: at 10 µM
[20] = molecular target: T5, Mitogen-activated protein kinase kinase kinase 5 (Homo sapiens) (UniProt Q99683); conditions: at 1 µM
T5 sequence (whole entry): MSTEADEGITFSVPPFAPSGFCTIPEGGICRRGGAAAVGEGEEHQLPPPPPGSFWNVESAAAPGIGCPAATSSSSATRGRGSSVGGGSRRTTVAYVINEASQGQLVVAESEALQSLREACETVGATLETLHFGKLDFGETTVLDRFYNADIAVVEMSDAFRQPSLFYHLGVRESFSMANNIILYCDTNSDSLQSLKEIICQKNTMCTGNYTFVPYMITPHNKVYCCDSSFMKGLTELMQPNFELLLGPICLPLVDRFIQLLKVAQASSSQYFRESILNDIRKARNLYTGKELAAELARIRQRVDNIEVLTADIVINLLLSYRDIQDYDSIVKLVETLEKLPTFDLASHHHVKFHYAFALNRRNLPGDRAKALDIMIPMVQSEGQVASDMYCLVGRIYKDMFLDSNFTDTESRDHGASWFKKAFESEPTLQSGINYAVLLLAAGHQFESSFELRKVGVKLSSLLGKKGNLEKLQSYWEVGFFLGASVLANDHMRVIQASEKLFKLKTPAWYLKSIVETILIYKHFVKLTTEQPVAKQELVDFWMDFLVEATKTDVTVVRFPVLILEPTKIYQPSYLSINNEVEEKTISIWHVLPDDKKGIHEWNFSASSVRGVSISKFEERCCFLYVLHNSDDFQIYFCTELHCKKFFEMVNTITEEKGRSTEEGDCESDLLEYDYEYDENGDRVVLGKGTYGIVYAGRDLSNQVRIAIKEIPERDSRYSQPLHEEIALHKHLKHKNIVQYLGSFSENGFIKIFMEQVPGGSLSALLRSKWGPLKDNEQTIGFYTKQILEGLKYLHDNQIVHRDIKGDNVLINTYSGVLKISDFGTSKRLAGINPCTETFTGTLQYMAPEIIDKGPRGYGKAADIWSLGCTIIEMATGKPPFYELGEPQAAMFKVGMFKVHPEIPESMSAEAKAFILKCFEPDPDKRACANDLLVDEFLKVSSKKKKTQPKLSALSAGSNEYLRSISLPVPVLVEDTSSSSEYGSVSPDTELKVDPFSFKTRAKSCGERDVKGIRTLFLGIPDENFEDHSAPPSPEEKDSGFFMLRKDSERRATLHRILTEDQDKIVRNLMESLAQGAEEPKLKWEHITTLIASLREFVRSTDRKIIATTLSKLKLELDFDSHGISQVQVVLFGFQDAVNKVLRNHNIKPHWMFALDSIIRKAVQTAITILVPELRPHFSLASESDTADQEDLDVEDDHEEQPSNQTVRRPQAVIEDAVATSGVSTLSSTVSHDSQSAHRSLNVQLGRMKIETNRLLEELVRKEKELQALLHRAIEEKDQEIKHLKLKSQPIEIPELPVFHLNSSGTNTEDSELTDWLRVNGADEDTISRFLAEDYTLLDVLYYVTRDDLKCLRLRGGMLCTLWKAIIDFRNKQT

Sequence of Serine/threonine-protein kinase PAK 4 (Homo sapiens) (O96013 whole entry, looked up): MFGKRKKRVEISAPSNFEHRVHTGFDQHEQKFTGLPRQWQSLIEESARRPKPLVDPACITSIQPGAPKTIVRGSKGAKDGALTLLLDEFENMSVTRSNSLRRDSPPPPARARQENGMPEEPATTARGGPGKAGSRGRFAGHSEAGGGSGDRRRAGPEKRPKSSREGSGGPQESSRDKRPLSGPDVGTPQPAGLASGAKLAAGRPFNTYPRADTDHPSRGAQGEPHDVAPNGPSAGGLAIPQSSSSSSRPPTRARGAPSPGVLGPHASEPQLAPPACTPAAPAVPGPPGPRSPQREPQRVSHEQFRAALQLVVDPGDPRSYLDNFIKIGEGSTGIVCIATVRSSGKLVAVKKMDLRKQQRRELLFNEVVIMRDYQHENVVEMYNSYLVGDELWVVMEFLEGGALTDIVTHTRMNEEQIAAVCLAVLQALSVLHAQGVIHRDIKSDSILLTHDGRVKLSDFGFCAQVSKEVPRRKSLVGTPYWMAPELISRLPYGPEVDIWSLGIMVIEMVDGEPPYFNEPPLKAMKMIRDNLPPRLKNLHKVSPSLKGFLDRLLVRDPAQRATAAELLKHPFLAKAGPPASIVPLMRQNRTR

With `Oc1cccc(-c2nc(N3CCOCC3)c3oc4ncccc4c3n2)c1` the residual activity [1] was 100%, the residual activity [2] was 93% and the residual activity [3] was 84%. The residual activity [4] was 84%, the residual activity [5] was 100% and the residual activity [6] was 78%. It also gave a residual activity [7] of 78%, a residual activity [8] of 69% and a residual activity [9] of 148%. The residual activity [10] was 92%, the residual activity [11] was 98% and the residual activity [12] was 99%.

In the case of `Cn1c2ccccc2c2c3c(c4c5ccccc5n(CCC#N)c4c21)CNC3=O`, the residual activity [1] is reported as 3%, the residual activity [2] is reported as 2% and the residual activity [3] is reported as 12%. The residual activity [4] was 14%, the residual activity [5] was 4% and the residual activity [6] was 2%. For the same molecule, the residual activity [13] was 49%, the residual activity [7] was 3% and the residual activity [8] was 0%. It also gave a residual activity [14] of 0%, a residual activity [15] of 4% and a residual activity [9] of 108%. For the same molecule, the residual activity [10] was 64%, the residual activity [16] was 22% and the residual activity [17] was 22%. It also gave a residual activity [18] of 19%, a residual activity [19] of 16% and a residual activity [11] of 10%. It also gave a residual activity [12] of 6% and a residual activity [20] of 17%.

Molecule `O=C(c1cc2cc(O)ccc2[nH]1)c1cc2cc(O)ccc2[nH]1` has a residual activity [1] of 71%, a residual activity [2] of 30% and a residual activity [5] of 83%. It also gave a residual activity [6] of 52%, a residual activity [7] of 64% and a residual activity [8] of 24%. It also gave a residual activity [14] of 68%, a residual activity [15] of 58% and a residual activity [9] of 111%. For the same molecule, the residual activity [16] was 16%, the residual activity [17] was 1% and the residual activity [18] was 13%. The residual activity [19] was 3%, the residual activity [11] was 65% and the residual activity [12] was 20%.

Work on `CC(C)c1nn(-c2c(Cl)cccc2Cl)c2nc(Cc3ccc(OCCO)cc3)[nH]c(=O)c12` yielded a residual activity [1] of 84%, a residual activity [2] of 32% and a residual activity [3] of 73%. The residual activity [4] was 21%, the residual activity [5] was 79% and the residual activity [6] was 51%. For the same molecule, the residual activity [7] was 63%, the residual activity [8] was 31% and the residual activity [14] was 78%. The residual activity [15] was 42%, the residual activity [16] was 93% and the residual activity [17] was 71%. It also gave a residual activity [18] of 87%, a residual activity [19] of 74% and a residual activity [11] of 96%. It also gave a residual activity [12] of 72% and a residual activity [20] of 95%.

With `NC(=O)Nc1sc(-c2ccc(F)cc2)cc1C(N)=O` the residual activity [1] was 55%, the residual activity [2] was 14% and the residual activity [3] was 67%. The residual activity [4] was 27%, the residual activity [5] was 88% and the residual activity [6] was 40%. For the same molecule, the residual activity [13] was 96%, the residual activity [7] was 10% and the residual activity [8] was 2%. For the same molecule, the residual activity [14] was 78%, the residual activity [15] was 31% and the residual activity [16] was 69%. It also gave a residual activity [17] of 27%, a residual activity [18] of 66% and a residual activity [19] of 25%.

Molecule `O=c1cc(N2CCNCC2)oc2c(-c3ccccc3)cccc12` has a residual activity [1] of 102%, a residual activity [2] of 85% and a residual activity [3] of 104%. It also gave a residual activity [4] of 95%, a residual activity [5] of 89% and a residual activity [6] of 82%. It also gave a residual activity [13] of 51%, a residual activity [7] of 88% and a residual activity [8] of 69%. The residual activity [14] was 69%, the residual activity [15] was 49% and the residual activity [16] was 95%. It also gave a residual activity [17] of 75%, a residual activity [19] of 71% and a residual activity [11] of 91%. It also gave a residual activity [12] of 82% and a residual activity [20] of 90%.

`COc1ccc(-c2cnc3c(-c4ccsc4)cnn3c2)cc1` gave a residual activity [1] of 99%, a residual activity [2] of 94% and a residual activity [3] of 94%. It also gave a residual activity [13] of 94%, a residual activity [7] of 71% and a residual activity [8] of 68%. For the same molecule, the residual activity [9] was 126%, the residual activity [10] was 88% and the residual activity [18] was 88%. The residual activity [19] was 79% and the residual activity [20] was 82%.

With `Cn1sc(=O)n(Cc2ccccc2)c1=O` the residual activity [1] was 94%, the residual activity [2] was 89% and the residual activity [3] was 97%. For the same molecule, the residual activity [4] was 94%, the residual activity [5] was 96% and the residual activity [6] was 94%. It also gave a residual activity [13] of 138%, a residual activity [7] of 77% and a residual activity [8] of 64%. It also gave a residual activity [14] of 64%, a residual activity [15] of 71% and a residual activity [16] of 83%. It also gave a residual activity [17] of 82%, a residual activity [18] of 89% and a residual activity [19] of 90%. It also gave a residual activity [20] of 81%.

Reference: ChEMBL document CHEMBL2218924, “A broad activity screen in support of a chemogenomic map for kinase signalling research and drug discovery” (Biochem J, 2013)
